# In the supplement of paper PMC8728848:
# This excerpt belongs to a sample that is enriched for the strongest signals.
# What was measured:
# Assay in all cases: glycan array binding signal (z-score within array); higher = stronger binding
# Conditions in all cases: glycan notation: IUPAC condensed, linker removed
# [1] = molecular target: Fuc(a1-2)Gal(b1-3)GlcNAc(b1-2)Man(a1-3)[Fuc(a1-2)Gal(b1-3)GlcNAc(b1-2)Man(a1-6)]Man(b1-4)GlcNAc(b1-4)[Fuc(a1-6)]GlcNAc
# In short: (§1)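 Glycan array data were curated from 3228 arrays in the Consortium for Functional Glycomics database and kept only where the protein sequence was available. Glycan names were converted to IUPAC-condensed notation, and columns mapping to the same glycan were averaged. The binding signal is a within-array Z-score, averaged across arrays of the same protein sequence at different concentrations or buffers and across linkers. Negative Z-scores can be read as non-binding.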
# [2] = molecular target: Fuc(a1-2)Gal(b1-3)GlcNAc(b1-3)[Fuc(a1-2)Gal(b1-3)GlcNAc(b1-6)]GalNAc
# In short: as §1
# [3] = molecular target: Fuc(a1-2)Gal(b1-3)[Fuc(a1-4)]GlcNAc(b1-3)[Gal(b1-4)GlcNAc(b1-6)]Gal(b1-4)Glc
# In short: as §1
# [4] = molecular target: Fuc(a1-2)Gal(b1-4)GlcNAc(b1-3)Gal(b1-4)GlcNAc(b1-2)Man(a1-3)[Fuc(a1-2)Gal(b1-4)GlcNAc(b1-3)Gal(b1-4)GlcNAc(b1-2)Man(a1-6)]Man(b1-4)GlcNAc(b1-4)GlcNAc
# In short: as §1
# [5] = molecular target: Fuc(a1-2)[Gal(a1-3)]Gal(b1-4)GlcNAc
# In short: as §1
# [6] = molecular target: Fuc(a1-2)[Gal(a1-3)]Gal(b1-4)GlcNAc(b1-3)[Fuc(a1-2)[Gal(a1-3)]Gal(b1-4)GlcNAc(b1-6)]GalNAc
# In short: as §1
# [7] = molecular target: Fuc(a1-2)[GalNAc(a1-3)]Gal(b1-3)GlcNAc(b1-6)GalNAc
# In short: as §1
# [8] = molecular target: Fuc(a1-3)[Gal(b1-4)]GlcNAc(b1-3)GalNAc
# In short: as §1
# [9] = molecular target: Fuc(a1-4)GlcNAc
# In short: as §1
# [10] = molecular target: Fuc(b1-3)GlcNAc
# In short: as §1
# [11] = molecular target: Gal(a1-3)Gal(b1-4)[Fuc(a1-3)]GlcNAc(b1-2)Man(a1-3)[Gal(a1-3)Gal(b1-4)[Fuc(a1-3)]GlcNAc(b1-2)Man(a1-6)]Man(b1-4)GlcNAc(b1-4)GlcNAc
# In short: as §1
# [12] = molecular target: Gal(a1-4)GlcNAc
# In short: as §1
# [13] = molecular target: Gal(b1-3)GlcNAc(a1-6)Gal(b1-4)GlcNAc
# In short: as §1
# [14] = molecular target: Gal(b1-4)GlcNAc(b1-3)Gal(b1-3)GalNAc
# In short: as §1
# [15] = molecular target: Gal(b1-4)GlcNAc(b1-3)Gal(b1-3)GlcNAc
# In short: as §1
# [16] = molecular target: Gal(b1-4)GlcNAc(b1-3)Gal(b1-4)GlcNAc(b1-2)[Gal(b1-4)GlcNAc(b1-3)Gal(b1-4)GlcNAc(b1-6)]Man(a1-6)[Gal(b1-4)GlcNAc(b1-3)Gal(b1-4)GlcNAc(b1-2)Man(a1-3)]Man(b1-4)GlcNAc(b1-4)GlcNAc
# In short: as §1
# [17] = molecular target: Gal(b1-4)GlcNAc(b1-3)Gal(b1-4)GlcNAc(b1-3)Gal(b1-4)GlcNAc(b1-3)Gal(b1-4)GlcNAc(b1-2)[Gal(b1-4)GlcNAc(b1-3)Gal(b1-4)GlcNAc(b1-3)Gal(b1-4)GlcNAc(b1-3)Gal(b1-4)GlcNAc(b1-6)]Man(a1-6)[Gal(b1-4)GlcNAc(b1-3)Gal(b1-4)GlcNAc(b1-3)Gal(b1-4)GlcNAc(b1-3)Gal(b1-4)GlcNAc(b1-2)Man(a1-3)]Man(b1-4)GlcNAc(b1-4)[Fuc(a1-6)]GlcNAc
# In short: as §1
# [18] = molecular target: Gal(b1-4)GlcNAc(b1-3)Gal(b1-4)GlcNAc(b1-3)Gal(b1-4)GlcNAc(b1-3)Gal(b1-4)GlcNAc(b1-3)Gal(b1-4)GlcNAc(b1-2)Man(a1-3)[Gal(b1-4)GlcNAc(b1-3)Gal(b1-4)GlcNAc(b1-3)Gal(b1-4)GlcNAc(b1-3)Gal(b1-4)GlcNAc(b1-3)Gal(b1-4)GlcNAc(b1-2)Man(a1-6)]Man(b1-4)GlcNAc(b1-4)[Fuc(a1-6)]GlcNAc
# In short: as §1
# [19] = molecular target: Gal3S(b1-3)[Fuc(a1-4)]GlcNAc
# In short: as §1
# [20] = molecular target: Gal3S(b1-4)Glc
# In short: as §1
# [21] = molecular target: Gal3S(b1-4)[Fuc(a1-3)]GlcNAc6S
# In short: as §1
# [22] = molecular target: GalNAc(a1-3)GalNAc(b1-3)Gal(a1-4)Gal(b1-4)GlcNAc
# In short: as §1
# [23] = molecular target: Glc(b1-6)Glc
# In short: as §1
# [24] = molecular target: GlcNAc(a1-4)Gal(b1-4)GlcNAc(b1-3)Gal(b1-4)[Fuc(a1-3)]GlcNAc(b1-3)Gal(b1-4)[Fuc(a1-3)]GlcNAc
# In short: as §1
# [25] = molecular target: GlcNAc(b1-2)Man(a1-3)[GlcNAc(b1-2)Man(a1-6)]Man(b1-4)GlcNAc(b1-4)GlcNAc
# In short: as §1
# [26] = molecular target: Kdn(a2-3)Gal(b1-3)GlcNAc
# In short: as §1
# [27] = molecular target: Man(a1-2)Man(a1-3)[Man(a1-2)Man(a1-6)]Man
# In short: as §1
# [28] = molecular target: Man(a1-2)Man(a1-3)[Man(a1-6)]Man(a1-6)[Man(a1-2)Man(a1-3)]Man(b1-4)GlcNAc(b1-4)GlcNAc
# In short: as §1
# [29] = molecular target: Man(a1-2)Man(a1-6)[Man(a1-3)]Man(a1-6)[Man(a1-2)Man(a1-2)Man(a1-3)]Man
# In short: as §1
# [30] = molecular target: Neu5Ac(a2-3)Gal(b1-3)[GlcNAc(b1-6)]GalNAc
# In short: as §1
binder,measurement,setting,value
"BC2LB (Burholderia cenocepacia), B4EH85_BURCJ (protein) MGSSHHHHHHSSGENLYFQGHMSQPFTHDDLYALLQLAGNDATAVQANGDQAVLDRMRQFMTAQLVEKLPQYDVFVDIATIPYSFDVGSWQNKVKTDAAGEVVACTVTWAGAPGVLPGAAAKFGVGAVVNYFSKATPH",glycan array binding signal (z-score),[1],-0.135
same,glycan array binding signal (z-score),[2],-0.166
same,glycan array binding signal (z-score),[3],-0.251
same,glycan array binding signal (z-score),[4],0.245
same,glycan array binding signal (z-score),[5],-0.238
same,glycan array binding signal (z-score),[6],6.98
same,glycan array binding signal (z-score),[7],7.53
same,glycan array binding signal (z-score),[8],0.001
same,glycan array binding signal (z-score),[9],2.88
same,glycan array binding signal (z-score),[10],1.63
same,glycan array binding signal (z-score),[11],0.053
same,glycan array binding signal (z-score),[12],-0.101
same,glycan array binding signal (z-score),[13],-0.227
same,glycan array binding signal (z-score),[14],-0.131
same,glycan array binding signal (z-score),[15],-0.143
same,glycan array binding signal (z-score),[16],11.3
same,glycan array binding signal (z-score),[17],-0.198
same,glycan array binding signal (z-score),[18],0.012
same,glycan array binding signal (z-score),[19],0.995
same,glycan array binding signal (z-score),[20],1.52
same,glycan array binding signal (z-score),[21],0.149
same,glycan array binding signal (z-score),[22],-0.055
same,glycan array binding signal (z-score),[23],0.216
same,glycan array binding signal (z-score),[24],1.79
same,glycan array binding signal (z-score),[25],-0.234
same,glycan array binding signal (z-score),[26],-0.201
same,glycan array binding signal (z-score),[27],-0.345
same,glycan array binding signal (z-score),[28],-0.397
same,glycan array binding signal (z-score),[29],-0.2
same,glycan array binding signal (z-score),[30],-0.242
